# Measurements: publication PMC4336329 (PLoS ONE, 2015)
# About 14,000 (4.5%) of roughly 310,000 compounds showed an effect of 50% or more. The effect is printed as a negative number. The full list was thinned out, with strong results kept by preference.
# Target: human ether-à-go-go-related gene (hERG) potassium channel (human, UniProt Q12809)
# Assay: primary screen, population patch clamp on CHO cells stably expressing hERG; higher = less effect of the substance
# 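Also: peak tail current of the secondary pulse compared with the same well before compound.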
# Chain of human ether-à-go-go-related gene (hERG) potassium channel (Q12809 whole entry, looked up): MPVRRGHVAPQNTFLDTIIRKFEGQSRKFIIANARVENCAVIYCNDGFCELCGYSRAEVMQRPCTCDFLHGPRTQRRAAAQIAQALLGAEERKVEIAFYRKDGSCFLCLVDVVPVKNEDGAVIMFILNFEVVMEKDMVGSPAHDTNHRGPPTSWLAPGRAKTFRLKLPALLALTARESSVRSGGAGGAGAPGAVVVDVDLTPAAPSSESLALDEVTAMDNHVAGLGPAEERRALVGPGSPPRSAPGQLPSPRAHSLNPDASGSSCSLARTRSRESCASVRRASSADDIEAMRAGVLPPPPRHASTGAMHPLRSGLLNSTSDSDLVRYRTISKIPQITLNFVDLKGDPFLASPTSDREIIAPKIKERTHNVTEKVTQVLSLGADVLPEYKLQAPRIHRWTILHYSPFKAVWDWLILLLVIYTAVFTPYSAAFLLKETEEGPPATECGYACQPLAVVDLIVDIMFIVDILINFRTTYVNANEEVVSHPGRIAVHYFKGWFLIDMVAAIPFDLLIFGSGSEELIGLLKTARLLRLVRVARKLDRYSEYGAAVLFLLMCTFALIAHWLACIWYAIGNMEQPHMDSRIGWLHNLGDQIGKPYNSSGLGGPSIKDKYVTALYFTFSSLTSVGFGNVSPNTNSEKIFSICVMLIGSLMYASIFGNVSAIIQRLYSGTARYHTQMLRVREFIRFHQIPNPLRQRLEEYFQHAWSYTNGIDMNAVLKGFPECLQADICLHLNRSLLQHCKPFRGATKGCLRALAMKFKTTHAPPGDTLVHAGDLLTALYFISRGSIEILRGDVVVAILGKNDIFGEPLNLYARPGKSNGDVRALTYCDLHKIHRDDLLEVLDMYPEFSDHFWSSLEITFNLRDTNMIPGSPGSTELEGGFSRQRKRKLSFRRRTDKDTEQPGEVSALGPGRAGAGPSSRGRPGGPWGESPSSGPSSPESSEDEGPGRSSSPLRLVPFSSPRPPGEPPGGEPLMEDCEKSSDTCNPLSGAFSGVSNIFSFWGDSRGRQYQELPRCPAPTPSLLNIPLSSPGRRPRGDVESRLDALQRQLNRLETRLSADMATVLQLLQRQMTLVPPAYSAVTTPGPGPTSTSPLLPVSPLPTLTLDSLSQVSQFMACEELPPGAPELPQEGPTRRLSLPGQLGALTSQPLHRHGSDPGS
row,Compound,"hERG current change (%, negative = inhibition) at 10uM [%]"
1,COc1ccc(NS(=O)(=O)c2ccc(OCC(=O)N3CCOCC3)cc2)cc1Cl,8.46
2,COc1ccc(-c2nnc(-c3cc4c(ccc5ccccc54)oc3=O)o2)cc1,-8.75
3,Cl.OC(COc1ccc2c(c1)OCO2)CN1CCN(c2ccc(F)cc2)CC1 (centres unmarked),-66.1
4,COC(=O)CSc1nnc(COc2ccc([N+](=O)[O-])cc2)n1C,-47.6
5,C/C(Cn1cnc([N+](=O)[O-])n1)=N/NC(=O)COc1c(Cl)cc(Cl)cc1Cl,-31.4
6,CN(C)CCCNC(=O)c1cc(C(=O)c2ccc(F)cc2)c[nH]1,-68.5
7,Cc1cnccc1CN(C)C(=O)CC1C(=O)NCCN1CC1CCCCC1 (centres unmarked),-4.59
8,Cc1ccc(-n2ncc3c2CC(C)(C)CC3NC(=O)CCn2cncn2)cc1 (centres unmarked),-76.8
9,COc1ccc(Cl)cc1NC(=O)c1nnn(CC(=O)Nc2ccc(OC)c(OC)c2)c1N,15.1
10,O=c1[nH]c(CN2CCOCC2)nc2ccccc12,0.449
11,COc1ccc(OC)c2sc(N(CCCN(C)C)C(=O)CCS(=O)(=O)c3ccccc3)nc12.Cl,-70.5
12,COc1ccc([C@H]2CC(=O)C=C(c3cccc(CO)c3)C2)cc1OC,-63.6
13,COc1cc(CNC2CCCc3ccccc32)cc(OC)c1OC.O=C(O)C(=O)O (centres unmarked),-13.9
14,O=C(NCC1CCN(Cc2ccccc2F)CC1)Nc1ccccc1F,-22.5
15,CCn1ncc(Br)c1C(=O)Nc1ccc(Cl)cn1,-7.49
16,O=C(CNC(=O)/C(=C\c1ccccc1)NC(=O)c1ccc(Br)cc1)OCc1ccccc1,-69.1
17,CCCCn1c(C)c(C(=O)OCC)c2c(CN3CCOCC3)c(O)ccc21,-55.9
18,Cc1ccc(C2=Nc3ccccc3N=C(c3ccc([N+](=O)[O-])cc3)C2)c(O)c1,-3.53
19,CCC(C)Sc1cccc(-c2nc3cc(C)ccn3c2NCc2ccccc2)c1.O=C(O)C(F)(F)F (centres unmarked),4.02
20,Cl.O=S(=O)(NCC(c1ccco1)N1CCCCC1)c1ccccc1C(F)(F)F (centres unmarked),-6.8
21,COc1ccc(N(CC(=O)NCc2ccc(Cl)cc2)S(=O)(=O)c2c(C)noc2C)cc1,15.1
22,CN1CCN(S(=O)(=O)c2cccc(C(=O)Nc3cc(Cl)ccc3N3CCOCC3)c2)CC1,-42.3

row,Compound,"hERG current change (%, negative = inhibition) at 10uM [%]"
1,Cc1nn(-c2ccccc2)c(Cl)c1/C=N/NC(=O)c1ccccc1F,14.6
2,O=C(O)CC1OCC=C2CN3CCC45C6=CC(=O)C(=O)C([N+](=O)[O-])=C6NC4C1C2CC35 (centres unmarked),10.1
3,O=C(CN1CCN(c2ccccn2)CC1)Nc1ccc2ccccc2c1,-43.9
4,CCCCn1c(SCC(=O)NC(C)(C)C)nnc1-c1ccco1,-1.57
5,COc1cccc(C(=O)NNC(=O)c2ccccc2-n2cccc2)c1,34.4
6,CC1(C)Cc2c(cnn2-c2ccc(F)cc2)C(NC(=O)c2ccoc2)C1 (centres unmarked),-89.1
7,CC(C)c1nc(=S)n(-c2ccccc2)[nH]1,17.5
8,COc1ccc(CN(C)C(C)C(=O)N(C)CC(=O)Nc2ccc(C)cc2)cc1F (centres unmarked),-57.1
9,COc1ccccc1C(=O)NCC(=O)Nc1cccnc1,20.5
10,COc1ccc(NC(=O)c2c3c(nc4ccccc24)CCC3)cc1,10.1
11,Cc1ccc(NC(=O)Cn2ncc3c([nH]c4ccccc43)c2=O)cc1Cl,21.4
12,CCOc1ccc(NS(=O)(=O)c2ccc(NC(=S)NC(=O)CC(C)C)cc2)cc1,8.92
13,Cc1sc(NC(=O)c2ccco2)c(C(c2cccnc2)N2CCN(C)CC2)c1C (centres unmarked),-32.7
14,Cc1cc(C)c(CN2CCN(C(=O)Cn3ccc(NC(=O)OCc4ccccc4)nc3=O)CC2)c(C)c1,-5.55
15,CCOc1cc(S(=O)(=O)NCC2CCCO2)ccc1F (centres unmarked),13.8
16,CNC(=O)c1nc(C)n(-c2ccc([N+](=O)[O-])cc2)n1,-3.99
17,CCOC(=O)C1CCCN(S(=O)(=O)c2cn(C)c(=O)n(C)c2=O)C1 (centres unmarked),12.8
18,Cl.Clc1ccc(-c2ccc(CNCC3CCCO3)o2)cc1 (centres unmarked),-62.4
19,Cc1cc(C)c(NC(=O)NC(=O)c2ccc(F)cc2)c(C)n1,-0.738
20,CN=C1S/C(=C\c2ccc(OCC(=O)OC)c(OC)c2)C(=O)N1C,12.6
21,O=C(CN1C(=O)NC2(CCc3ccccc32)C1=O)NCCc1ccccc1 (centres unmarked),-6.43
22,CCOc1ccccc1C(=O)Nc1nnc(C(C)C)s1,-1.92

row,Compound,"hERG current change (%, negative = inhibition) at 10uM [%]"
1,CCCN1CCC(=O)N([C@H](CSc2ccccc2)c2ccccc2)CC1,-77.2
2,COc1ccc(OC)c(N(CC(=O)N2CCC(C)CC2)S(=O)(=O)c2ccccc2)c1,-22.2
3,O=C(CSc1nnnn1C1CCCCC1)NNC(=O)c1ccco1,11.3
4,CCOC(=O)c1sc2c(c1C)c(=O)n(CCO)c(=O)n2Cc1ccccc1,4.88
5,Cc1ccc(-c2csc3nnc(SCC(=O)N4CCN(Cc5ccccc5)CC4)n23)cc1,-55.3
6,COc1ccc(NS(=O)(=O)c2cc(NC(=O)CC(=O)c3ccc([N+](=O)[O-])cc3)ccc2C)cc1,5.94
7,Cc1ccc(N/N=C(\C#N)C(=N)N2CCCCC2)cc1,-47.7
8,CCc1ccc(NC(=O)[C@@H](NC(=O)[C@@H]2Cc3ccccc3CN2)C(C)CC)cc1 (some centres unmarked),-13.6
9,O=NN1CCN(c2ccncc2S(=O)(=O)N2CCCCC2)CC1,10.6
10,COc1cccc(Cn2c(Oc3cccc(C)c3)nc3c2c(=O)n(C)c(=O)n3C)c1,-9.7
11,CC(C)=CCN1CCN(Cc2cccn2-c2ncccn2)CC1CCO (centres unmarked),-39.6
12,CCN1CCN(c2ccc(NC(=O)c3ccccc3F)cc2Cl)CC1,-70.1
13,Cn1ncc2c(N3CCCCC3)nc(NCCCO)nc21,11.9
14,Cl.O=C1CSC(c2cn(-c3ccccc3)nc2-c2ccc3c(c2)OCCO3)N1CCN1CCOCC1 (centres unmarked),-21.2
15,CCCCNC(=S)N(C)/N=C/c1ccccc1F,2.14
16,O=C(NCC(c1ccco1)N1CCCCC1)c1ccc(NS(=O)(=O)c2ccc(F)cc2)cc1 (centres unmarked),-13
17,CCN(CC)CCCn1c2c(c(SCC(=O)Nc3ccc(F)c(F)c3)nc1=O)CCC2,-55.1
18,CCOc1ccc(NS(=O)(=O)c2ccc(C(=O)N3CCC3)cc2)cc1,-4.09
19,COCCCN1CN(Cc2ccccc2)CNC1=S,5.46
20,Nc1cc(C(=O)Nc2ccc(Cl)cc2)ccc1N1CC2CC(C1)c1cccc(=O)n1C2 (centres unmarked),-62.1
21,CCOc1ccc(-n2c(SCc3cc(=O)oc4cc(C)ccc34)nnc2-c2cccnc2)cc1,-70.7
22,OC(CNCCCCNCC(O)C(F)(F)F)C(F)(F)F (centres unmarked),19.8

row,Compound,"hERG current change (%, negative = inhibition) at 10uM [%]"
1,C#CCOCCOCCOCCNc1nc(N2CCN(C(=O)CCCCCCCCCCNC(=O)[C@H](CO)n3cc(CCCSC)nn3)CC2)nc(N2CCN(C(=O)CCCCCCCCCCNC(=O)[C@@H]([C@H](C)O)n3cc(C)nn3)CC2)n1,8.18
2,O=C(CSc1ccc([N+](=O)[O-])cn1)Nc1ccccc1N1CCOCC1,-19.2
3,Cn1ncnc1SCc1cn2cccnc2n1,14.2
4,Cn1cnnc1Sc1ccc(C(=O)NCCC23CC4CC(CC(C4)C2)C3)cc1[N+](=O)[O-],12.9
5,CCN(CC)CCN(Cc1cc2cc(C)cc(C)c2[nH]c1=O)C(=S)NCc1ccco1,-52.5
6,O=C(CN1CCN(S(=O)(=O)c2ccccc2[N+](=O)[O-])CC1)NC(=O)NCc1ccco1,-5.96
7,Cc1ccc(N(CC(O)CN2CCCCC2)S(=O)(=O)c2ccccc2)cc1 (centres unmarked),-68
8,Cl.OC(COc1ccc2c(c1)OCO2)CN1CCCC1 (centres unmarked),5.48
9,COc1ccc([N+](=O)[O-])cc1N(CC(O)CN1CCCCC1)S(=O)(=O)c1ccccc1 (centres unmarked),-11.2
10,Cc1ccc(CSCC(=O)N(C)CC(=O)Nc2ccccc2C(F)(F)F)cc1,-0.53
11,COc1ccc(N/C(N)=N/c2nc(C)cc(C)n2)c(OC)c1,-26.4
12,CCCC#CCN1CCN(C23CC4CC(CC(C4)C2)C3)CC1,-16.1
13,CCn1c(-c2c(Cl)c(C)nn2C)n[nH]c1=S,10.9
14,CC(NC(=S)NC1CCCCC1)c1ccc(C(C)(C)C)cc1 (centres unmarked),10.6
15,C=C1CCN([C@H](C(=O)NCc2ccccc2)C(C)C)S(=O)(=O)c2ccccc21,3.33
16,C=CCn1c(SCC(=O)NC2CCCCC2)nnc1-c1ccc(OC)cc1,-12
17,CC1(C)NC(=O)N(CC(O)COc2ccccc2C(=O)Nc2ccccc2)C1=O (centres unmarked),-6.2
18,Br.Clc1ccc(C2=CSC3=NCCN23)cc1Cl,-48.2
19,COc1ccc(CNCc2cc(OC)ccc2OC)cc1.O=C(O)C(=O)O,-30.3
20,O=C(CCn1c(=O)c2ccccc2n(Cc2cccnc2)c1=O)NCc1ccc2c(c1)OCO2,-5.1
